Assay outcomes as filed in PubChem BioAssay.
ANO1 block: blocks the mouse calcium-activated chloride channel TMEM16A; Q8BHY3; actives 1.2% (n = 310,000); normalized B-score (activity score, 25-100; higher = stronger inhibition) at 10 µM; HEK293 TMEM16A/YFP iodide influx fluorescence, ionomycin;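 active = ratio plate-corrected score three or more library SD toward inhibition, starting fluorescence score within five deviations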;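 also: score derived from kinetic fluorescence span divided by baseline fluorescence per well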
Target sequence (Q8BHY3 whole entry, looked up): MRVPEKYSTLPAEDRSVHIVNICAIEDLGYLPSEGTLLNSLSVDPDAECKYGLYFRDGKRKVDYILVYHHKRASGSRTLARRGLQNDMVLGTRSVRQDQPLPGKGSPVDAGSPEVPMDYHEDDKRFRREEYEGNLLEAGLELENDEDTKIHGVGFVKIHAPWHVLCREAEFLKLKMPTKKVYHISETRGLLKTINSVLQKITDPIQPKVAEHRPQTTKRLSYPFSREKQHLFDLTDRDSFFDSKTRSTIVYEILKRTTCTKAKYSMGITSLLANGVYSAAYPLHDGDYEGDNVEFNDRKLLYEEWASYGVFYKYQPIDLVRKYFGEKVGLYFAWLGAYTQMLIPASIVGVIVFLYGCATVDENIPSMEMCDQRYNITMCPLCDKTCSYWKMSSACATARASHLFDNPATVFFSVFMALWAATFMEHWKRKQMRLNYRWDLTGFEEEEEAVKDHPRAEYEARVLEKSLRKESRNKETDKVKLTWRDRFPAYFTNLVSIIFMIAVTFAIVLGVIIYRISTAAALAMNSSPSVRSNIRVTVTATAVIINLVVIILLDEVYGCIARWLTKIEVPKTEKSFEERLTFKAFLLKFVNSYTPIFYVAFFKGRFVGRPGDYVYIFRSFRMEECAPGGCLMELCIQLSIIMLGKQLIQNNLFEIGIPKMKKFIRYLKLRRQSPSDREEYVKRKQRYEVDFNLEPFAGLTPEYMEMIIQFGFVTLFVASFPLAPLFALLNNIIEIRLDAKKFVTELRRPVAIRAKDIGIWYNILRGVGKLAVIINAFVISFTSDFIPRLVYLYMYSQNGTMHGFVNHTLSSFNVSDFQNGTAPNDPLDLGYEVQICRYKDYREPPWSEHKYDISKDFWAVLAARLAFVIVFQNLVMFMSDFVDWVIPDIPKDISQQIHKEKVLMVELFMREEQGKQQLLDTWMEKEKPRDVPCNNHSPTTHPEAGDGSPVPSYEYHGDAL
CHT block: human CHT choline transport inhibition; Q9GZV3; CHT-expressing cells, membrane potential dye, choline response; hits give low values; B-score at 10 µM; actives 0.86% (n = 310,000);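 active = B-score over 3 SD under the library average, and starting fluorescence ratio not unusually high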;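 also: choline stimulus applied at its EC90 after an EC20 pre-addition; B-score computed on integrated fluorescence ratio after choline addition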
CHT allo act: human CHT allosteric activation; AID 488977; actives 0.49% (n = 310,000); B-score at 10 µM; CHT-expressing cells, membrane potential dye, choline EC20; hits give high values; LV-AA mutant CHT in HEK293 cells;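 active = initial fluorescence not abnormally high and integrated response B-score, plate-corrected, over 3 SD above library mean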
TMEM16A act: activates or potentiates the mouse TMEM16A chloride channel; B-score at 10 µM; AID 623877; HEK293 TMEM16A/YFP-H148Q/I152L, iodide quench fluorescence; hits give low values; actives 0.3% (n = 340,000);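 active = fluorescence-ratio B-score plate-corrected deviation score at least 3 library SD below zero, with starting fluorescence score within 5 deviations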;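 also: channel opened by trigger with iodide after compound preincubation; score built on the fluorescence ratio of max minus min over baseline; more negative score means more quench and so TMEM16A activation or potentiation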
Each line names hits and unclear results; the compound was inactive in the other large screens. Shown are actives, neighbours in structure and some others; about 2.3% of the full set was active somewhere.

COC(=O)C1=Nc2ccccc2/C1=C\c1c(O)n(C)c(=O)n(C)c1=O	none
O=[N+]([O-])c1ccccc1CCl	none (no result: ANO1 block, CHT block, CHT allo act)
Cn1c(O)c(/C=C2\C=Nc3ccccc32)c(=O)n(C)c1=O	TMEM16A act -4.75
Cc1ccc(N2C(=O)NC(=O)/C(=C\c3cc(C)n(-c4sc5c(c4C#N)CCCC5)c3C)C2=O)cc1	ANO1 block 25
CCCC[N+]1(C)[C@@H]2CC(OC(=O)[C@H](CO)c3ccccc3)C[C@H]1[C@@H]1O[C@@H]12 (stereo partly specified)	TMEM16A act -10
Cc1cc(C)n(-c2ccc(NN=C(C#N)C#N)cc2)n1	none
COc1ccc(/C=C/C=C2C(=O)NC(=S)NC2=O)cc1	none (no result: ANO1 block, CHT block, CHT allo act)
CSc1ncc(CN2CCCC(C(=O)c3ccccc3SC)C2)cn1 (stereo unspecified)	none
CN1C(=O)C(=Cc2ccc(SC3CCCCC3)o2)C(=O)N(C)C1=O	none
CCCCCn1c(=O)c(C(=O)Nc2ncccc2C)c(O)c2ccccc21	none
Cc1ccc2c(c1)CC1(CN2C)C(=O)NC(=O)N(c2cc(C)ccc2C)C1=O (stereo unspecified)	ANO1 block 25
N#Cc1ncc(N=Cc2ccc(N(CCCl)CCCl)cc2)s1	none (no result: ANO1 block, CHT block, CHT allo act)
Cc1cc(-c2ccccc2)cc(-c2ccccc2)[n+]1CCc1ccccc1	ANO1 block 25
O=P1(c2ccccc2)Nc2ccccc2N1c1ccccc1 (stereo unspecified)	none (no result: ANO1 block, CHT block, CHT allo act)
CCCCn1c(O)c(C(CC)=Nc2ccc(OC)cc2OC)c(=O)[nH]c1=O	ANO1 block 25
Oc1ccccc1-[n+]1c(-c2ccccc2)cc(-c2ccccc2)c(O)c1-c1ccccc1	none
COC(/C(C)=C/C=C/C(C)=C/c1coc(C)n1)C(C)C1CC(O)C2(C)OC2C=CC(C)C2CC(CC(=O)O2)CC2OC2C(=O)O1 (stereo unspecified)	none (no result: ANO1 block, CHT block, CHT allo act)
CC(C)(C)c1cc([N+](=O)[O-])cc(C(C)(C)C)c1O	ANO1 block 100 (no result: TMEM16A act)
COC1=C(OC)[C@]23CCc4ccc(OC)c(OC)c4[C@]2(CCN3C)CC1=O	none (no result: ANO1 block, CHT block, CHT allo act)
CN[C@@H]1C[C@@H](c2ccc(Cl)c(Cl)c2)c2ccccc21	ANO1 block 25 (no result: TMEM16A act)
CCCCCCC[n+]1ccc(-c2cc[n+](CCCCCCC)cc2)cc1	none
COCCCN1Cc2ccccc2C1=N	none
COc1cc2c(cc1OC)C13CCN4CC5=CCOC(CC(=O)O)C(C5CC41)C3N2 (stereo unspecified)	none (no result: ANO1 block, CHT block, CHT allo act)
Oc1c(Br)cc(Br)cc1Oc1ccc(Br)cc1Br	ANO1 block 100 (no result: TMEM16A act)
CCOc1cccc(CNCCc2c(C)[nH]c3ccc(OC(F)(F)F)cc23)c1O	ANO1 block 100
CCOP(=O)(CCP(=O)(OCC)OCC)OCC.C[CH2][Sn]([Cl])([Cl])[CH2]C	none (no result: ANO1 block, CHT block, CHT allo act)
CCCCn1c(=O)c(C(=O)Nc2cnccn2)c(O)c2ccccc21	ANO1 block 100 (no result: TMEM16A act)
CCOc1ccc(-c2cc(C)[n+](CCO)c(-c3ccc(OCC)cc3)c2)cc1	none
Clc1ccc(C[n+]2c(-c3ccccc3)cc(-c3ccccc3)cc2-c2ccccc2)cc1	ANO1 block 25, CHT block -8.87
O=C(CCCN1CCC2(CC1)C(=O)NCN2c1ccccc1)c1ccc(F)cc1	ANO1 block 25, TMEM16A act -11.3
C/C1=C\[C@@H](C)C/C=C/[C@H]2[C@@H]3O[C@]3(C)[C@@H](C)[C@H]3[C@H](Cc4c[nH]c5ccccc45)NC(=O)[C@]32C(=O)/C=C/C(=O)[C@@H]1O	ANO1 block 100, TMEM16A act -10.8
CC1=NCCc2c1[nH]c1cc(O)ccc21	none
NC(N)=N/N=C/c1cn(-c2ccccc2)nc1-c1cccs1	ANO1 block 100
COc1ccc(CN(CCc2c[nH]c3ccccc23)Cc2ccc(OC)cc2)cc1	none (no result: ANO1 block, CHT block, CHT allo act)
N#CC(C#N)=NNc1ccc(-n2ccc(C(F)(F)F)n2)cc1	ANO1 block 100, TMEM16A act -4.62
COc1ccc(OC)c(N2C(=O)NC(=O)C3(Cc4cc(C)ccc4N(C)C3)C2=O)c1 (stereo unspecified)	none
Brc1ccc(Oc2ccc(Br)cc2Br)c(Br)c1	none (no result: ANO1 block, CHT block, CHT allo act)
CCOc1ccc(-c2cc(C)[n+](CCc3ccc(OC)c(OC)c3)c(-c3ccc(OCC)cc3)c2)cc1	ANO1 block 25
CCC1C=CC=CC[C@H](C)[C@@H](O)[C@](C)(O)C(=O)[C@@H](C)[C@H](O)[C@@H](C)C(=O)[C@H](C)[C@@H](O)[C@H](C)C=CC(=O)OC2[C@@H](C)C(CC1)OC1(CC[C@@H](C)C(C[C@H](C)O)O1)[C@@H]2C (stereo partly specified)	ANO1 block 25 (no result: TMEM16A act)
CN(C)C=C1C(=O)N(C2CCCCC2)C(=O)N(C2CCCCC2)C1=O	CHT block -5.37
COc1ccc(-[n+]2c(-c3ccccc3)cc(-c3ccccc3)cc2-c2ccccc2)cc1	ANO1 block 100 (no result: TMEM16A act)
CN1CCN(c2ccc([N+](=O)[O-])c3cccnc23)CC1	CHT allo act 7.07
COc1ccc(N2C(=O)NC(=O)/C(=C\c3ccc([N+](=O)[O-])s3)C2=O)cc1	TMEM16A act -6.4
O=[N+]([O-])c1ccccc1-c1cc(-c2ccccc2)cc(-c2ccccc2)[n+]1Cc1ccccc1Cl	CHT block -5.28 (no result: TMEM16A act)
CC(=O)OC(C)(C)/C=C/C(=O)C(C)(O)C1[C@H](O)C[C@@]2(C)C3CC=C4C(CC[C@@H](O)C4(C)C)[C@]3(CO)C(=O)C[C@]12C (stereo partly specified)	CHT allo act 8.67
CC(NCc1ccc(Cl)c(Cl)c1)C(O)c1ccccc1 (stereo unspecified)	none
O=C(O)c1cc[c]([Hg][Cl])cc1	CHT block -6.1
C[N+](C)(N)CCOC(=O)C(O)(c1ccccc1)C1CCCCC1 (stereo unspecified)	none
CC12C=CC(=O)C=C1CC(O)C1C2CCC2(C)C1CCC2(C)O (stereo unspecified)	none (no result: ANO1 block, CHT block, CHT allo act)
CCC1(O)CCC2C3CCC4=CC(=O)CCC4C3CCC21CC (stereo unspecified)	TMEM16A act -4.79 (no result: ANO1 block, CHT block, CHT allo act)
O=C(O)C1C2c3ccccc3C(O)C1(C(=O)O)c1ccccc12 (stereo unspecified)	none (no result: ANO1 block, CHT block, CHT allo act)
N=C1c2ccccc2CN1c1ncccn1	CHT allo act 7.89
CCCC1(CCO)C(=O)NC(=S)NC1=O	none (no result: ANO1 block, CHT block, CHT allo act)
CC(C)CC(C)N (stereo unspecified)	none (no result: ANO1 block, CHT block, CHT allo act)
COC(=O)C1=C(c2cccc(C#N)c2)C[C@@H]2CC[C@H]1N2C(=O)NC1Cc2ccccc2C1	none (no result: ANO1 block, CHT block, CHT allo act)
N#CC1C(C#N)C2CCC1C1C2N1c1ccccc1 (stereo unspecified)	none (no result: ANO1 block, CHT block, CHT allo act)
Cc1nc2cc([N+](=O)[O-])ccc2c(=O)n1-c1ccc(Br)cc1	TMEM16A act -13.4
Cc1cc(Cl)ccc1OCC(=O)N1CCN(C)CC1	none
COc1cc2c(cc1O)C[C@H]1NCCc3cc4c(c-2c31)OCO4	none
CSc1ccc(C(=O)C2CCCN(Cc3cnc(SC)nc3)C2)cc1 (stereo unspecified)	ANO1 block 25
COc1cc2c(cc1OC)-c1c(OC)c(OC)cc3c1C(C2)N(C)CC3 (stereo unspecified)	CHT allo act 8.4
C1CC2OC2CC1C1CO1 (stereo unspecified)	none (no result: ANO1 block, CHT block, CHT allo act)
